From PubChem BioAssay
Hits are enriched below; roughly 4.3% of the tested compounds scored in any of these assays.
UBC13 polyUb = human UBC13 polyubiquitination inhibition; P61088; UBC13 polyubiquitin chain formation, TR-FRET; inhibition, % at 20 µM; actives 0.47% (n = 330,000); AID 485273; in the data active = inhibition above about 45%, passing the limit was not always enough; inconclusive = no clear call, values can overlap the other calls
Target sequence (P61088 whole entry, looked up): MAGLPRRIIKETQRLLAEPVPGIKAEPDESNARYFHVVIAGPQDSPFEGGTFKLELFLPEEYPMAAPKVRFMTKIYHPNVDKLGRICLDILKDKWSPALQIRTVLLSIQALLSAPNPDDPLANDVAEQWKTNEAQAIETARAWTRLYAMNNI
dFosB act-1 = mouse delta FosB homodimer activation; activation, % at 25 µM; purified delta FosB, TAMRA-CDK5 oligo fluorescence polarization; percent of positive-control signal above neutral wells; actives 0.99% (n = 340,000);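 active = mean activation above about 17%, with every replicate also reaching it, limit read from the data, passing the limit was not always enough; inconclusive = only one of the two conditions met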
Target sequence (P13346 whole entry, looked up): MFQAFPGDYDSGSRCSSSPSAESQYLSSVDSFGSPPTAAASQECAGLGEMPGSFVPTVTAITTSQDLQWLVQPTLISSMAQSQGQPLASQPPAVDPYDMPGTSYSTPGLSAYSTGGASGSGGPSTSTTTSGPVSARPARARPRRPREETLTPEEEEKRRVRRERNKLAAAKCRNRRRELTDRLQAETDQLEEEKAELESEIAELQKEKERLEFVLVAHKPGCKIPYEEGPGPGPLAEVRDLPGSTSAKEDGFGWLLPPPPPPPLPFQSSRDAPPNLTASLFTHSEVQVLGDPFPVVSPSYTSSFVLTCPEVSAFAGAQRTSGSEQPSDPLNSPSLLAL
Yeast superoxide = yeast age-related superoxide inhibition as caloric restriction mimetic | actives 0.18% (n = 330,000) | S. cerevisiae aged cells, superoxide DHE fluorescence; active compounds read low | superoxide response (% of plate mean), % at 10 µM | AID 2690;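 active = superoxide response under a set limit, about three screen SD below normal, cut at about 65% in these data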;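 also: yeast aged for seven days with compound at 30 °C before DHE staining; 100% = average MFI of all compound-treated wells on the plate with controls excluded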
NALP1 inh = NALP1 inhibition | actives 0.61% (n = 280,000) | inhibition, % at 10 µM | S. cerevisiae NALP1/ASC/caspase-1 growth, X-gal OD620, 72 h; in the data active = inhibition mostly above about 24%, no sharp cut-off; inactive = mostly below about 32%
NR3A LBD binder = modulators (binders) of human NR3A ligand-binding domain; Tm shift relative to glycine control, % at 25 µM; NR3A LBD differential scanning fluorimetry, Tm shift; 0% = protein alone, 100% = glycine-bound protein; actives 2.5% (n = 340,000);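 active = melting temperature shift of at least 10% of the positive control shift, at one fixed dose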
dFosB act-2 = delta FosB (mouse) homodimer activation | shares compounds with dFosB act-1 | purified delta FosB, TAMRA-CDK5 oligo fluorescence polarization; normalised: neutral wells 0, positive control 100 | activation, % at 24.9 µM | 2,400 tested, under 10 active | AID 588690;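 active = highest replicate activation at or above 34% and every replicate reaching that threshold; inconclusive = meets only one of the two criteria; inactive = meets neither criterion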;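 also: higher polarization means more probe DNA bound by delta FosB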
Numbers without * were called inactive; i = inactive; ? = inconclusive; · = no result given.

SMILES | UBC13 polyUb | dFosB act-1 | Yeast superoxide | NALP1 inh | NR3A LBD binder | dFosB act-2
Cc1ccc(C)c(NC(=O)CSc2nnc(NC(=O)C3CC3)s2)c1 | 4.8 | 28.2* | 98.5 | 7.9 | 6.2 | 4.8
COc1cc(NC(=O)COC(=O)c2n[nH]c3ccccc23)c(C)cc1[N+](=O)[O-] | 0.0 | 31.9* | 93.0 | -19.1 | -0.9 | -0.8
Cc1ccc(S(=O)(=O)Nc2ccc(NC(=O)Nc3ccc(F)cc3F)cc2)cc1 | 17.9 | 20.2* | 107.2 | 37.3 | 28.9* | 4.5
CCn1c2ccccc2c2cc(NC(=O)C(C)OC(=O)c3ccc(NC(=O)CC#N)cc3)ccc21 (configuration not stated) | -25.6 | 17.6* | 101.0 | · | -3.0 | 6.7
CCOc1ccc(Br)cc1C(=O)Nc1ccc(C(=O)NCC(C)C)cc1 | -14.0 | 73.8* | 101.0 | 21.1 | 13.3* | 2.4
C/C(=N\Nc1cc(C)nc(NCc2ccccc2)n1)c1ccc([N+](=O)[O-])cc1 | -5.8 | 29.7* | 84.5 | 18.6 | 5.5 | 0.5
COc1ccccc1NC(=O)N1C2CCCC1CC(NC(=O)c1ccccc1)C2 (configuration not stated) | 6.5 | -13.1 | 82.0 | 6.0 | -3.1 | ·
C=C(C)COc1ccc(-c2[nH]ncc2Oc2ccc(OC)cc2)c(O)c1 | 0.9 | 2.9 | 109.8 | · | 8.8 | ·
CC(=O)Nc1cccc(NC(=O)Nc2cccc3ccccc23)c1 | -1.7 | 20.8* | 97.2 | 2.9 | 3.3 | -2.6
Cc1cc(CSc2ccc(Cl)cc2)ccc1N | · | 0.1 | · | · | 3.3 | ·
COc1ccc(CNS(=O)(=O)CCNC(=O)c2cccc(OC)c2)cc1 | 5.4 | -4.6 | 106.7 | · | 0.8 | ·
COc1ccc2nc(NC(=O)c3ccc4ncsc4c3)sc2c1 | 2.9 | 21.6* | 114.7 | 20.1 | 26.3* | 4.8
Cn1ccc2cc(-c3csc(N4CCC(C(N)=O)CC4)n3)ccc21 | 7.0 | -6.3 | 114.7 | · | -1.4 | ·
CCc1ccc(NC(=O)NNC(=O)c2cc3ccccc3cc2O)cc1 | 8.6 | 39.4* | 96.7 | 1.3 | 10.3* | 4.3
CCC1(C(N)=O)CC2C=CC1C2 (configuration not stated) | · | -1.6 | · | · | -0.5 | ·
Oc1ccccc1-c1nc(NCc2cccnc2)c2ccccc2n1 | 20.1 | 0.2 | 96.2 | 0.2 | 2.4 | ·
CCOc1cc2[nH]c(=O)n(Cc3ccc(C(=O)NCCCN4CCC(C)CC4)cc3)c(=O)c2cc1OCC | 10.4 | 25.9* | 90.7 | 2.9 | 0.2 | 4.1
Cc1cc(C)cc(NC(=O)C2CCN(S(=O)(=O)c3ccc4[nH]c(=O)ccc4c3)CC2)c1 | -4.9 | 46.3* | 108.3 | 15.7 | -9.3 | -4.8
Cc1cccc(C)c1NC(=O)CN1C(=O)CCSc2ccc(S(=O)(=O)N3CCCC3)cc21 | -1.1 | 47.7* | 69.8 | 16.3 | 0.4 | -0.1
C/C(=N\NC(=O)c1cc(-c2ccc(C)s2)[nH]n1)c1ccncc1 | 2.7 | 10.2 | 104.7 | 11.2 | 2.4 | ·
Cc1cc(C)c(NC(=S)N(CCc2ccncc2)C(C)C)c(C)c1 | -6.2 | -9.9 | 103.6 | 3.6 | -3.5 | ·
COC(=O)c1ccc(NC(=O)CNC(=O)c2sc3ccccc3c2Cl)cc1 | -9.1 | 53.5* | 104.5 | · | -0.3 | 3.1
CCOC(=O)c1sc(N)nc1C(F)(F)F | · | 3.2 | · | · | 5.5 | ·
O=C(NNC(=O)c1ccc(NC(=O)c2ccccc2)cc1)Nc1ccccc1 | 3.1 | 25.1* | 108.6 | -1.2 | -2.6 | -1.0
O=C(N/N=C/c1cccc([N+](=O)[O-])c1)c1ccc(Br)cc1 | -14.4 | 10.2 | 89.0 | -7.9 | -0.1 | ·
COc1ccc2nc(NC(=O)Nc3cccc4ccccc34)sc2c1 | 0.3 | 56.7* | 115.0 | 15.6 | 23.2* | 0.7
CC(C)(C)NC(=O)CN(C(=O)Cn1nnc(-c2ccc(Cl)cc2)n1)C1CCN(Cc2ccccc2)CC1 | 15.0 | 26.2* | 87.9 | 5.9 | -6.6 | -1.1
O=C(COC(=O)c1cccnc1Cl)NCc1ccc2c(c1)OCO2 | -10.5 | 7.8 | 97.9 | 6.9 | -2.8 | ·
COc1ccc(OC)c(/C=N\NC(=O)c2ccc(-c3ccccc3)cc2)c1 | 6.5 | 3.8 | 97.5 | 11.0 | -0.9 | ·
COc1ccccc1CC(=O)Nc1nc(-c2ccc(F)c(F)c2)cs1 | 5.2 | -1.8 | 101.2 | 2.9 | -4.9 | ·
